These results are taken from PubChem BioAssay AID1894 (NMMLSC, 2009).

In all, about 5,900 compounds went through this assay and about 100 (1.7%) were called active. Only a selection was taken, and actives are over-represented in it overall. Unmarked numbers belong to inactive results.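 Rule for the calls: active = binding response below 72% of control, or above a set upper limit, though filed actives all read lower; inactive = the rest.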

This assay deals with Mitogen-activated protein kinase kinase kinase 3 (Homo sapiens) (UniProt Q99759). As to the kind of experiment: MEKK3 wild-type PB1 binding to MEK5, inhibitors, confirmation, biochemical, bead multiplex flow cytometry, single concentration, wildtype (AID 1894).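 Note: 100% = DMSO only wells and 0% = binding blocked by excess unlabeled MEK5; lower values mean stronger disruption of MEK5 binding to MEKK3.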 As to conditions: Alexa488-MEK5 binding to MEKK3, at 10 µM, hits give low values. For orientation: Flow cytometry measures light scatter and fluorescence of single cells or particles in a stream.
Sequence of Mitogen-activated protein kinase kinase kinase 3 (Homo sapiens) (Q99759 whole entry, looked up): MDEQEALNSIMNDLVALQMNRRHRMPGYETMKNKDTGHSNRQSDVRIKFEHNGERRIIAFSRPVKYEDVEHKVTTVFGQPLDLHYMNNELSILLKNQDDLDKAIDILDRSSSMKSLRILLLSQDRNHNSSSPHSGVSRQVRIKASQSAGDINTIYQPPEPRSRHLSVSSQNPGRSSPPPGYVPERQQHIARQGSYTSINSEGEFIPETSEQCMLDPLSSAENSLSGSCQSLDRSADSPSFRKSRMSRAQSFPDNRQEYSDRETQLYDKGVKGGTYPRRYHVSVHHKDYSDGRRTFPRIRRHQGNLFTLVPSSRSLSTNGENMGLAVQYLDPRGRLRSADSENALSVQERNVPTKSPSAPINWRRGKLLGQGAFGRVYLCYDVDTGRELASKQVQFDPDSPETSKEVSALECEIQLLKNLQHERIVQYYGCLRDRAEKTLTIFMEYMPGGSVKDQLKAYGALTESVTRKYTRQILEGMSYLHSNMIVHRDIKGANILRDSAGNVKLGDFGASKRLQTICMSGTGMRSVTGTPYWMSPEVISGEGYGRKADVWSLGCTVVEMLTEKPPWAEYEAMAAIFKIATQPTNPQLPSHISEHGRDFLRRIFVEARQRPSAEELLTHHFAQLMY
Consider `CCOC(=O)c1cc2occc2n1CC(=O)N1CCN(C(=O)c2ccco2)CC1`, for which the binding response (% of control) was 95%.

Take `COCC(C)NC(=O)COc1nncc2ccccc12` (stereo not drawn): the binding response (% of control) is 95%.

`COc1cccc(/C=N\NC(=O)C2=NNC(=O)C2C)c1O` (stereo not drawn): the binding response (% of control) was 100%.

As for `COc1ccccc1N=C(C)C1=C(O)COC1=O`, the binding response (% of control) is 102%.

On to `COc1ccc(N2CCN(Cc3nnc(-c4ccccc4)o3)CC2)cc1`, for which the binding response (% of control) is 96%.

For `N#C/C(=C\C1=C(N2CCOCC2)C(=C\c2ccccc2)/CC1)C(=O)Nc1ccccc1F`, the binding response (% of control) was 27% (active).

Turning to `C[N+](C)(C)CCNC(=O)c1c(O)c2c([nH]c1=O)CCCC2`, the binding response (% of control) is 99%.

`Cc1ccccc1C(=O)NNC(=O)CN1C(=O)c2ccccc2C1=O`: the binding response (% of control) is 93%.

Consider `COc1cc(C)nc(N2CCCC(C(=O)NCC(C)C)C2)n1` (stereo not drawn), for which the binding response (% of control) is 96%.

On to `Cc1ccccc1CCN(CC(=O)NC1CCCCC1)C(=O)c1csnn1`, for which the binding response (% of control) is 97%.

Turning to `CC(C)c1ccc(C(=O)NCCCc2ccccc2)cc1`, the binding response (% of control) is 98%.

Consider `Cc1cccc(OCCNC(=O)CSc2ccc(C(F)(F)F)cc2[N+](=O)[O-])c1`, for which the binding response (% of control) is 104%.

In the case of `CCOC(=O)c1c(NC(=O)c2ccc(S(=O)(=O)N(C)CC3CCCO3)cc2)sc2c1CC(C)(C)NC2(C)C` (stereo not drawn), the binding response (% of control) is 99%.

As for `CCCCNC(=O)N1CCCC(N(C)CCc2ccc(OC)c(OC)c2)C1` (stereo not drawn), the binding response (% of control) is 102%.

`C#CCOCCOCCOCCNc1nc(N2CCN(C(=O)[C@H](CCCCN)n3cc([C@@H](N)C(C)CC)nn3)CC2)nc(N2CCN(C(=O)[C@H](Cc3ccc(O)cc3)n3cc([C@@H](N)C(C)CC)nn3)CC2)n1` (stereo partly drawn): the binding response (% of control) is 109%.

Consider `CC1CCN(C2=NC(=O)/C(=C/c3cn[nH]c3-c3ccccc3)S2)CC1`, for which the binding response (% of control) was 91%.

For the molecule `CCOc1cc(C(=O)OCC(=O)Nc2cccc(C)c2)ccc1OCC(=O)N1CCOCC1`, the binding response (% of control) is 106%.

`Cc1c(-c2ccccc2)cn2c1-c1ccc(C)n1CC2`: the binding response (% of control) was 93%.

Take `COc1ccccc1NC(=S)N1CCN(c2ccc(F)cc2)CC1`: the binding response (% of control) was 102%.

Consider `CCn1cc(CN2CCC(C(=O)Nc3cccc(-c4cccc(Cl)c4)c3)CC2)cn1`, for which the binding response (% of control) was 116%.

As for `CSCC[C@H](NC(=O)CCCn1nnc2ccccc2c1=O)C(=O)O`, the binding response (% of control) was 102%.

For the molecule `CCOC(=O)C(NS(=O)(=O)c1ccc(C)cc1)(C(F)(F)F)P(=O)(OCC(C)C)OCC(C)C` (stereo not drawn), the binding response (% of control) is 94%.

Take `O=C(NC1CCN(Cc2ccccc2)CC1)c1cc(Br)c(Br)[nH]1`: the binding response (% of control) was 110%.

Consider `Cc1no[n+]([O-])c1COc1ccccc1/C=C1\NC(=S)NC1=O`, for which the binding response (% of control) was 101%.

As for `Cc1ccc(N2C(=O)CC(N3CCSCC3)C2=O)c(C)c1` (stereo not drawn), the binding response (% of control) is 102%.

For `CCN1CCN(c2nc(Nc3cc(OC)ccc3OC)nc(Nc3cc(OC)ccc3OC)n2)CC1`, the binding response (% of control) was 106%.

With `Cn1c(=NC(=O)CSCC(=O)N2CCOCC2)sc2ccccc21`, the binding response (% of control) is 86%.

In the case of `C/C=C/c1ccc(OCCCCN2CCC(C)CC2)c(OC)c1`, the binding response (% of control) was 103%.

With `COc1cc(-c2nc(-c3ccncc3)no2)cc(OC)c1OC`, the binding response (% of control) is 104%.

For the molecule `CC(C)CC(=O)NC(=S)Nc1cc(C(=O)O)ccc1Cl`, the binding response (% of control) is 104%.

As to `COc1ccc(C2CC(c3cccs3)=NN2c2nc(C)c(C(C)=O)s2)cc1OC` (stereo not drawn), the binding response (% of control) was 97%.

`O=C(c1ccc(Br)o1)N(c1ccccn1)C1CCCCC1`: the binding response (% of control) is 98%.

Turning to `COc1ccc(CNC(=O)C2CCN(S(C)(=O)=O)CC2)cc1`, the binding response (% of control) is 102%.

On to `Cc1cc(C(=O)OCC(=O)N2c3ccccc3NC(=O)C2(C)C)c(C)n1-c1ccccc1`, for which the binding response (% of control) was 106%.

For `CC(C)(C)NC(=O)Cn1cnc([N+](=O)[O-])n1`, the binding response (% of control) was 97%.

Regarding `Cc1cc(C)nc(-n2ncc3c2CC(c2ccc(C(C)C)cc2)CC3=O)n1` (stereo not drawn), the binding response (% of control) was 99%.

Regarding `CC(=O)Nc1ccc(N2CCOCC2)c(C(=O)Nc2cccc(C)c2)c1`, the binding response (% of control) was 105%.

For the molecule `Cc1[nH]c2ccc(S(N)(=O)=O)cc2c1C`, the binding response (% of control) was 100%.

Take `CCc1ccc2nc(Nc3ncc(C(C)=O)c(C)n3)nc(C)c2c1`: the binding response (% of control) was 102%.

For the molecule `O=C(Cc1cccc2ccccc12)Nc1ccc2oc(-c3ccccc3)nc2c1`, the binding response (% of control) is 102%.

For the molecule `FC(F)(F)c1cccc(N/N=C/c2ccccc2)c1`, the binding response (% of control) was 105%.

As for `O=C(O)CCCC(=O)Nc1ccc(Oc2cccc(C(F)(F)F)c2)nc1`, the binding response (% of control) was 105%.

As to `Cc1cc(Cl)ccc1OCc1nc(-c2ccncc2)no1`, the binding response (% of control) is 79%.

Regarding `C/C(=N\NC(=O)CNC(=O)C(c1ccccc1)c1ccccc1)c1ccc(C)cc1`, the binding response (% of control) was 108%.

For `CN(CC(=O)Nc1cccc(F)c1)CC(=O)Nc1cccc([N+](=O)[O-])c1`, the binding response (% of control) is 103%.

Take `Cc1cn(COC/C=C/c2ccccc2)c(=O)[nH]c1=O`: the binding response (% of control) was 105%.

`c1ccc(CN2CCC(N=C3NN=C(c4ccc5c(c4)OCCO5)CS3)CC2)cc1`: the binding response (% of control) is 117%.

Turning to `C[C@H]1CCC(=O)N([C@H](CSc2ccccc2)Cc2ccccc2)CC1`, the binding response (% of control) was 108%.

Take `CN(C)CC(O)COc1ccc(C(C)(C)c2ccc(OCC(O)CN(C)C)cc2)cc1` (stereo not drawn): the binding response (% of control) was 111%.

Regarding `O=C(NCCCN1CCCCCC1)C1CC(=O)N(C2CCCC2)C1` (stereo not drawn), the binding response (% of control) was 2% (active).

Turning to `Cc1ccc(Nc2nc(CSc3nnc(-c4ccncc4)n3-c3ccccc3C)cs2)cc1`, the binding response (% of control) was 103%.

`CCOC(=O)c1c(Cc2ccc(Cl)cc2)c[nH]c1C`: the binding response (% of control) is 107%.

Regarding `COc1ccc(CCNC(=O)CSc2nnc3ccc(-c4ccncc4)nn23)cc1`, the binding response (% of control) is 105%.

For `Cc1ccc(NC(=O)COc2ccc(-n3ccnc3)cc2)cc1Cl`, the binding response (% of control) is 108%.

Regarding `O=C(COC(=O)CNC(=O)c1ccco1)Nc1ccc(F)cc1`, the binding response (% of control) was 103%.

Turning to `CC(C)(C)NC(=O)c1cccc(NC(=O)Cc2ccc(Br)cc2)c1`, the binding response (% of control) was 101%.

For `O=c1c2ccccc2c(-c2ccccc2)nn1Cc1ccccc1`, the binding response (% of control) is 97%.

As to `Cc1ccc(C)c(CN2CCC(CNC(=O)Nc3ccc(C)c(F)c3)CC2)c1`, the binding response (% of control) is 107%.

As to `CCCCN1C(=O)/C(=C(/C#N)C(N)=O)c2ccccc21`, the binding response (% of control) was 99%.

With `COc1ccc(NC(=O)Cn2nnc(C(=O)NCCc3ccc(OC)c(OC)c3)c2N)cc1`, the binding response (% of control) was 102%.

Turning to `CCCCn1c(SCC(=O)NCCc2ccc(OC)c(OC)c2)nc2c1c(=O)n(C)c(=O)n2C`, the binding response (% of control) is 100%.

Turning to `CCN1CCN(c2ccc(S(=O)(=O)N3CCCCC3)cc2NC(=O)Cc2c(Cl)cccc2Cl)CC1`, the binding response (% of control) is 104%.

In the case of `Cc1cc2cc(CNC(=O)c3cccs3)ccc2[nH]1`, the binding response (% of control) was 77%.
